Data on twelve molecules can be found in PubChem BioAssay (NCI).

The structures appear in SMILES notation. The panel holds about 83,000 compounds, 20% with a hit somewhere; the sample as a whole holds those more often.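 Method: cells in 96-well plates; compound added at one concentration; 48 h incubation; percent growth measured; values under 10 scored active.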 Unmarked numbers belong to inactive results. Activity calls are given as the source filed them.

The assay relates to OVCAR-5 ovarian. Kind of assay: NCI-60 one-dose screen, 48 h (100 = growth as untreated, 0 = no growth, -100 = all killed). The conditions noted are these: 10 µM unless noted.
As to `CCC(=O)Nc1ccc(-c2nc(-c3cccc(O)c3)c(-c3ccnc(Br)c3)[nH]2)cc1`, the growth was 92.9%.
As for `NC(=O)c1c(NC(=O)c2cccc(OC(F)(F)F)c2)sc2c1CCC(=O)C2`, the growth is 62.5%.
Regarding `COc1cc(C2=NN(C(C)=O)C(c3ccc(N4CCOCC4)cc3)C2)cc(OC)c1OC` (configuration not stated), the growth is 103%.
With `CCC(=O)Nc1cc(Nc2cc(NC3CC3)n3ncc(C#N)c3n2)ccc1C`, the growth is 18.4%.
Regarding `O=C(CSc1ccc(-c2nc3ccccc3[nH]2)cn1)N1CCN(c2ccccc2F)CC1`, the growth is 107%.
On to `NCCN1CCN(c2nc(-c3ccccc3)nc3nc(-c4ccccc4)oc23)CC1`, for which the growth is -82.9% (active).
With `CCN(CC)Cc1c(-c2cccc(OC(F)(F)F)c2)[nH]c2ccc(N3CCCC3)cc2c1=O`, the growth is 92.5%.
As to `C#C[C@]1(O)CC[C@H]2[C@@H]3CC=C4c5sc(-c6ccc(OC)cc6)nc5CC[C@]4(C)[C@H]3CC[C@@]21C`, the growth is 71.2%.
`C#C[C@]1(O)CC[C@H]2[C@@H]3CC=C4c5sc(Nc6cc(OC)ccc6OC)nc5CC[C@]4(C)[C@H]3CC[C@@]21C`: the growth is 56.7%.
With `O=C(Nc1cccc(-c2nc(-c3ccc(NC(=O)c4cccnc4)cc3Cl)no2)c1)Nc1ccc(NC(=O)C2CC2)c(C(F)(F)F)c1`, the growth is -65.6% (active).
For the molecule `O=C(Nc1ccc(-c2nc(-c3cccc(O)c3)c(-c3ccnc(Br)c3)[nH]2)cc1)c1ccccc1`, the growth was 57.7%.
With `COc1ccccc1N1CCN(C2=NN=C(c3cccc(Cl)c3)c3ccccc3C2)CC1`, the growth was 40.4%.
